According to PubChem BioAssay (NCI):
This is part of a sample that, as a whole, favours compounds with a hit. Of some 83,000 tested, about 20% had one in any assay.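 Testing used 96-well plates and a 48-hour single-concentration exposure. Example: -40 means 40% of the starting cells died.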 Values without a mark were called inactive. Calls of active or inactive are those of the source.

tested on: SW-620 colon; assay: NCI-60 one-dose screen, 48 h (100 = growth as untreated, 0 = no growth, -100 = all killed); conditions: 10 µM unless noted
Procedure: Growth inhibition of the SW-620 human tumor cell line is measured as a screen for anti-cancer activity. Cells are grown in 96 well plates and exposed to the test compound for 48 hours. Compounds are tested at a single concentration, which is 10^-5 M for most compounds. The reported endpoint is percent growth (GI% or GIPRCNT), where numbers from 0 - 100% represent growth inhibition, and numbers from -100% - 0 represent cell death. For example, a value of 40 represents 60% growth inhibition. A value of 0 means no net growth occurred over the course of the experiment. A value of -40 indicates 40% of cells at the beginning of the experiment died by the end of the experiment. A value of -100 means all cells are dead at the end of the experiment.
NCI-60 Human Tumor Cell Lines Screen was performed using the standard one-dose NCI protocol, which is described in more detail at https://dtp.cancer.gov/discovery_development/nci-60/default.htm.
Compounds with GIPRCNT values below 10 were considered active. Activity score was based on GIPRCNT using the following formula: […]
Score is 0 for GIPRCNT values of 100 or above, 50 for GIPRCNT values of 0, and 100 for GIPRCNT values of -100.

SMILES	growth
Oc1c(CN2CCC(N3CCCCC3)CC2)cc(Cc2cc(CN3CCC(N4CCCCC4)CC3)c(O)c3ncccc23)c2cccnc12	29.1%
CC(=C(c1ccc(OCCN2CCCCC2)cc1)c1ccc(OCCN2CCCCC2)cc1)c1ccc(Cl)cc1	-84.8% (active)
CN1CCN(CCOc2ccc(-c3cnc4c(-c5ccc(F)cc5)cnn4c3)cc2)CC1	-86.9% (active)
O=C(Nc1ccccc1[N+](=O)[O-])c1ccc(Cl)c(Cl)c1	97.9%
CCN1C(=O)N(CC)C2C1N=C(SCc1ccc(Cl)cc1)N2/N=C/C=C/c1ccccc1OC (stereo not given)	74.8%
O=C1NC(=O)/C(=C/c2c(-c3ccccc3)nc3sc(COc4ccccc4)nn23)S1	105%
Cc1ccc(-c2nc(N3CCNCC3)c3oc(-c4ccc(C)cc4)nc3n2)cc1	-69.3% (active)
O=C(NC(Cc1nnc2n(Cc3ccccc3)c(=O)c3c4c(sc3n12)CCCC4)c1ccccc1)c1ccccc1 (stereo not given)	101%
CCOC(=O)c1c(C)nc2ccccc2c1/C=C/c1ccccc1	91.1%
O=C(c1c[nH]c2ccccc12)c1n[nH]c(=S)n1-c1cccc(Br)c1	94.6%
Cc1ccc(C(=O)c2ccc(CC(=O)NN3C(=O)c4ccccc4C3=O)n2C)cc1	99.3%
CCOC(=O)c1c(C)nc2ccccc2c1/C=C/c1cccs1	91.9%
Cc1ccc(/C=C/C(=O)c2ccc(-n3cc(CN4CCN(c5cc6c(cc5F)c(=O)c(C(=O)O)cn6C5CC5)CC4)nn3)cc2)cc1	98.4%
COc1cccc(/C=N/NC(=O)c2ccccc2N2CCCC2)c1O	45.3%
Cc1ccc2nc(-c3ccc(C(=O)NNC(=S)Nc4ccccc4)cc3)[nH]c2c1	108%
CCN(CC)CCCOc1ccc2ncnc(Nc3ccc(Oc4cccc(C(F)(F)F)c4)c(Cl)c3)c2c1	-87% (active)
C#CC#CC#CC#CC#CC#CC#CC#CCC1OC[C@H](COC(=O)O[C@@H](C(=O)O[C@H]2C[C@@]3(O)[C@@H](OC(=O)c4ccccc4)[C@@H]4[C@]5(OC(C)=O)CO[C@@H]5C[C@H](O)[C@@]4(C)C(=O)[C@H](OC(C)=O)C(=C2C)C3(C)C)[C@@H](NC(=O)c2ccccc2)c2ccccc2)O1 (stereo not given in full)	27.7%
CC(=O)c1sc2sc(C(C)=O)c(C)c2c1C	102%
COc1ccc(/C=C/c2c(C(=O)/C=C/c3ccccc3)c(C)nc3ccccc23)cc1	2% (active)
CCN1C2CCC1/C(=C\c1ccc(F)cc1)C(=O)/C2=C/c1ccc(F)cc1	30.4%

SMILES	growth
C=C(C)[C@@H]1CCC[C@]2(C(=O)O)CC[C@]3(C)[C@@H](CC[C@@H]4[C@@]5(C)C/C(=C/c6ccncc6)C(=O)C(C)(C)[C@@H]5CC[C@]43C)[C@@H]12	17.5%
CN(Cc1cc(Br)cc(Br)c1O)Cc1cc(Br)cc(Br)c1O	24.5%
Cn1cc(-c2nn3cc(-c4cccs4)nc3s2)c2cc(F)ccc21	12.4%
CCCCCCCCCCCCCCCCCC1=NC(C)(C)CN1CC(C)O (stereo not given)	3.6% (active)
FC(F)(F)Oc1cccc(-c2cnc3ccc(-c4ccncc4)nn23)c1	23.2%
CCNc1nc(O)c(/C=C2\C=Nc3ncccc32)s1	6.52% (active)
CCCCCCCCCCCCCCCCCCOc1ccccc1CC(=O)NCC[N+]1(C)CCCCC1	63.8%
COc1ccc(C2=CN3CC=CC3CC2=O)cc1 (stereo not given)	105%
CNC(C)[C@H]1CCC2C3CC=C4C(=O)[C@@H](NC(=O)C=C(C)C)CC[C@]4(C)C3CC[C@@]21C (stereo not given in full)	-52% (active)
Cn1cc(-c2ccc(-c3cn(C)c4ccc(Cl)cc34)[nH]2)c2cc(Cl)ccc21	-83.1% (active)
Nc1nc(N)c2c(n1)NC(c1ccc(Cl)cc1)C1CCc3ccccc3C1=N2 (stereo not given)	63.8%
CC[C@]12C=CCN3CC[C@@]4(c5ccc(OC)cc5N(C)[C@H]4[C@@](O)(C(=O)OC)[C@@H]1OC(=O)CCC[P+](c1ccccc1)(c1ccccc1)c1ccccc1)[C@@H]32	17.4%
COc1cccc(-c2cc(-c3cccc(Cl)c3)c(C#N)c(=O)[nH]2)c1	49.3%
COc1cc(OC)c2sc(-c3ccc(-n4cncc4-c4cc(OC)c(OC)c(OC)c4)cc3)nc2c1	56.6%
O=C(O)c1cn(C2CC2)c2cc(N3CCN(C(=O)Nc4nc(-c5ccc(Br)cc5)cs4)CC3)c(F)cc2c1=O	21.6%
CCO/C=N/C1=C(C#N)C(c2ccc(F)cc2)c2sc3c(F)cccc3c2O1 (stereo not given)	20.6%
N#CC1CCc2c(c(-c3ccc4nc(N)sc4c3)nc3ccc4[nH]ncc4c23)C1 (stereo not given)	39.1%
NS(=O)(=O)c1ccc(NC(=O)/C(=C\c2ccc(Cl)cc2Cl)NC(=O)c2ccccc2)cc1	104%
N#Cc1nc(-c2ccccc2)oc1S(=O)(=O)N1CCN(c2ccc(F)cc2)CC1	32.9%
NC1=Nc2cc(OCCCCN3Cc4ccccc4C3)c(OCC3CC3)cc2C12CCCC2	3.2% (active)
